Sampled rows, rich in hits. Any-hit rate of the full collection: about 1.8%.
NFkB transloc inh – blocks IL-1B driven NFkB nuclear translocation in HUVEC cells | HUVEC IL-1B NFkB p65 nuclear translocation imaging | inhibition, % at 2 µM | 94,000 compounds, 0.43% hits;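 active = inhibition above about 30% together with a positive call from visual inspection of the well image, limit read from the data; inconclusive = inhibition above a set limit but visual check negative; inactive = inhibition not above a set limit, visual check negative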;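 note: nuclear over cytoplasmic p65 intensity ratio measured by imaging; 0% = IL-1B stimulated DMSO wells and 100% = unstimulated DMSO wells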
E-sel TNF inh – TNF alpha driven E-selectin expression inhibition. AID 1246. inhibition, % at 2 µM. HUVEC TNFa-induced E-selectin immunofluorescence, high content. 120,000 compounds, 0.71% hits;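 active = inhibition above the batch mean plus 3 SD, and confirmed as a hit on visual image review, cut at about 43% in these data; inconclusive = passes the inhibition cutoff but fails visual image review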;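 note: 0% = TNF-stimulated DMSO wells and 100% = unstimulated control wells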
NFkB transloc pot – enhances IL-1B driven NFkB nuclear translocation; 94,000 compounds, 0.3% hits; HUVEC IL-1B NFkB p65 nuclear translocation imaging; activation, % at 2 µM;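 active = activation above 40%, about the mean plus 3 SD, also judged a hit on visual image review; inconclusive = activation above 40% but not a hit on visual review; inactive = activation not above 40% and no visual hit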;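 note: percent activation is computed from the nuclear over cytoplasmic p65 intensity ratio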
VCAM1 TNFa inh – reduces TNF alpha induced VCAM1 expression in HUVEC; 95,000 compounds, 0.48% hits; inhibition, % at 2 µM; AID 802; HUVEC TNFa-induced VCAM-1 immunofluorescence, high-content imaging;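 active = inhibition above the batch mean plus 3 SD, with images confirmed as a hit by eye, cut at about 37% in these data; inconclusive = inhibition above that limit but hit not confirmed in images; inactive = inhibition not above that limit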;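 note: 0% = TNF-stimulated DMSO wells and 100% = unstimulated control wells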
IL1B cytotox – toxic to HUVEC cells under IL-1B stimulation; cell count reduction, % at 2 µM; AID 845; 94,000 compounds, 0.41% hits; HUVEC cell count loss, Hoechst imaging, IL-1B stimulated;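 active = cell count reduction more than 3 SD above the screen-wide mean, cut at about 70% in these data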;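 note: normalized per plate to untreated control cells as the no-loss baseline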
HUVEC tox TNFa – HUVEC cytotoxicity counter-screen, TNF alpha stimulated | 93,000 compounds, 0.17% hits | HUVEC TNFalpha-stimulated, Hoechst cell count, imaging | cell count reduction, % at 2 µM;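 active = cell count reduction exceeding the screen mean by over 5 SD, scaled to untreated wells per plate, cut at about 78% in these data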;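 note: cells counted after 24 h of TNF alpha exposure following the 1 h pretreatment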
Active calls of the source: *; ? = inconclusive; . = no result shown.

SMILES	NFkB transloc inh	E-sel TNF inh	NFkB transloc pot	VCAM1 TNFa inh	IL1B cytotox	HUVEC tox TNFa
Cn1c(NC(=O)c2ccccc2)cc(=O)n(C)c1=O	0.4	.	-0.4	4.5	5.6	-10.0
COc1ccc(Cc2nnc(SCC(=O)NC3CCCC3)o2)cc1	9.3	54.3*	-9.3	15.7	24.6	-26.9
COc1ccc(Cn2c(CCC(=O)Nc3ccc(C)cc3)nc3cccnc32)cc1	.	1.4	.	24.0	.	-15.3
O=C(COC(=O)c1ccc(O)cc1)NCCCc1ccccc1	.	2.9	.	.	.	.
Cc1c(C(=O)OCC(C)C)[nH]c2c1C(=O)CC(c1ccco1)C2 (centres undefined)	12.4	.	-12.3	67.3*	2.8	64.3
COc1ccc(NC(=O)c2nc3ccccc3s2)cc1	.	4.9	.	.	.	.
C[N+]1(CC(=O)Nc2ccccc2Cl)CCN(C(=O)c2cccs2)CC1	-15.4	30.4	15.4	7.0	-95.6	-6.3
CCc1ccc(-n2c(SCc3c(C)noc3C)nnc2-c2ccncc2)cc1	-66.5	-0.2	66.5*	11.6	17.0	6.1
Cc1cc(C)c2ccc(C(=O)O)nc2c1O	-9.1	7.8	9.1	-2.1	2.7	-17.3
Cc1cc(C(=O)OCC(=O)c2c(N)n(C)c(=O)n(C)c2=O)c(C)n1-c1ccccc1	-2.3	.	2.3	11.8	-3.1	-12.1
O=C(NC1(C(F)(F)F)C(=O)Nc2c1c(=O)[nH]c(=O)n2Cc1ccccc1)c1ccc(Cl)cc1Cl (centres undefined)	6.9	-11.8	-6.9	4.0	-1.3	-3.8
C=CCC(CC=C)(NC(=O)c1ccccc1C)c1ccccc1	0.9	.	-0.9	16.9	-9.1	-7.3
CCOc1cc(N2CCOCC2)c(OCC)cc1NS(=O)(=O)c1ccc(Cl)s1	-12.4	88.9*	12.4	3.3	-15.3	2.5
Cc1cccc2nc(CSc3nc4cc([N+](=O)[O-])ccc4s3)cn12	.	-9.3	.	.	.	.
COc1ccc(C(c2nnnn2C2CCCCC2)N2CCN(c3ccc(OC)cc3)CC2)cc1 (centres undefined)	-56.6	10.8	56.6*	3.6	14.2	-9.8
c1ccc(OCc2noc(CN3CCC(C4CCCCC4)C3)n2)cc1 (centres undefined)	.	2.8	.	.	.	.
C1=Nc2c(NCc3ccccc3)ncnc2Oc2ccccc21	97.9*	-17.4	-97.9	-7.4	90.7*	-1.8
COCc1[nH]nc2c1C(c1ccccc1Cl)C(C#N)=C(N)O2 (centres undefined)	11.9	0.5	-11.9	-4.7	87.5*	-3.0
CCn1c(SCC(=O)NCc2cccs2)nnc1-c1ccncc1	-24.8	-15.2	24.8	3.3	2.3	-52.2
CCCCC(=O)Nc1sc2c(c1C(=O)OCC)CCC(C=O)=C2Cl	88.4*	-36.2	-88.4	9.2	59.6	30.3
O=C(CSc1ncn[nH]1)Nc1ccc(Cl)c(Cl)c1	.	-9.0	.	-9.9	.	-8.5
CC(C)Oc1ccc(C2c3c(oc4ccccc4c3=O)C(=O)N2CCCN2CCOCC2)cc1 (centres undefined)	-6.7	-12.4	6.7	-3.3	16.9	-2.9
O=C(CSc1ccccn1)Nc1ccc(NC(=O)CSc2ccccn2)cc1	.	-43.0	.	.	.	.
CC(=O)N(Cc1c(C)nn(-c2ccccc2)c1Cl)c1ccc(Cl)cc1	-2.0	-12.3	2.0	9.5	-10.2	-27.8
CC(C)NC(=O)c1nc2ccccc2s1	2.7	4.0	-2.7	15.8	74.3*	-17.1
SMILES	NFkB transloc inh	E-sel TNF inh	NFkB transloc pot	VCAM1 TNFa inh	IL1B cytotox	HUVEC tox TNFa
CCc1ccc2c(Cl)c(C(=O)N/N=C/c3c[nH]c4ccccc34)sc2c1	-12.6	-41.5	12.6	3.2	-17.3	4.5
Cc1onc(-c2ccccc2Cl)c1C(=O)Nc1cc(=O)n(C)c(=O)n1C	17.6	-19.8	-17.6	16.2	88.8*	14.8
CC(C)(C)NS(=O)(=O)c1ccc(OCC(=O)NCCC2=CCCCC2)cc1	-10.6	5.2	10.6	11.2	0.3	-15.0
Cc1ccc2nc3cc([N+](=O)[O-])cc([N+](=O)[O-])c3cc2c1	.	99.3*	.	.	.	.
CC(C)(C)C(=O)Nc1ccc(C(=O)NNC(=O)Cc2ccccc2)cc1	-1.6	12.1	1.6	5.0	-3.5	-23.5
Cc1cc(C)nc(SC2=CS(=O)(=O)c3ccccc32)n1	7.1	-33.0	-7.1	38.4	-32.9	-5.4
O=C(CSc1ncn(-c2ccccc2)n1)Nc1ccc2c(c1)OCCO2	.	72.1*	.	.	.	.
COc1ccc(C(=O)/C=C/Nc2ccc([N+](=O)[O-])cc2C)c(OC)c1	-10.1	100.0*	10.1	-17.7	10.0	3.4
O=C(NCc1ccccc1)c1cnsn1	-14.8	-5.8	14.8	10.9	89.3*	-21.0
Cn1c(CSc2nc3ccccc3s2)nnc1SCC(=O)NCCCN1CCOCC1	3.5	3.8	-3.5	2.2	6.5	-9.2
Cc1nc(NC(=O)c2oc3ccccc3c2C)sc1C(=O)N(C)C	-18.1	96.0*	18.1	-3.7	-5.9	0.0
CSc1nnc2n(-c3ccccc3)c(=O)c3c4c(sc3n12)CCC4	3.0	-16.5	-3.0	57.9*	2.4	76.8
Cc1ccc(SCCNC(=O)c2cccc([N+](=O)[O-])c2C)cc1	-6.6	-18.2	6.6	-14.4	2.3	-2.7
CCOc1ccccc1C(=O)Nc1ccccc1O	-4.7	-45.6	4.7	13.8	-48.5	-42.3
CSc1nc(N(C)NC(=O)c2ccc(Cl)cc2)c2ccccc2n1	34.1*	-5.8	-34.1	12.5	36.0	24.5
O=C(CCc1nc2ccccc2[nH]1)NCc1ccc2c(c1)OCO2	.	10.6	.	.	.	.
Cc1nc2c(sc3nc4c(cc32)COC(C)(C)C4)c(=O)o1	-14.4	81.3*	14.4	-0.9	-21.7	-1.2
COc1ccc(CNC(=O)C(CCSC)NS(=O)(=O)c2ccccc2F)cc1 (centres undefined)	.	78.6*	.	.	.	.
O=c1[nH]c2ccccc2nc1Cc1ccccc1	-13.3	0.8	13.3	-16.5	-43.5	-10.1
C=CCSc1nnc2c(n1)OC(c1ccco1)Nc1ccccc1-2 (centres undefined)	.	1.2	.	.	.	.
CSc1cccc(NC(=O)C2CCCN(S(=O)(=O)c3ccc(F)cc3)C2)c1 (centres undefined)	-11.7	58.7*	11.7	13.3	7.8	12.1
CC(C)(C)NC(=O)C(c1cccs1)N(CC1CCCO1)C(=O)Cn1nnc(-c2cccs2)n1 (centres undefined)	-47.6	-11.5	47.6*	22.7	-8.2	2.0
O=C(/C=C/c1ccc2c(c1)OCO2)Nc1nc2ccccc2s1	.	61.6*	.	.	.	.
CCc1c(C)c(C#N)c2nc3ccccc3n2c1Cl	.	67.2*	.	.	.	.
NC(=O)CCCc1nc(-c2ccccc2Cl)no1	13.7	-14.4	-13.7	-0.3	-16.4	-6.7
SMILES	NFkB transloc inh	E-sel TNF inh	NFkB transloc pot	VCAM1 TNFa inh	IL1B cytotox	HUVEC tox TNFa
Cc1cc2c3c(c1)C1(SCC(=O)N1c1ccc(F)cc1)C(=O)N3C(C)(C)CC2C (centres undefined)	33.9*	12.1	-33.9	2.0	-12.2	1.2
CC1CCN(c2c(NCc3ccc(C(=O)N4CCc5ccccc54)cc3)c(=O)c2=O)CC1	-117.7	13.3	117.7*	22.1	-3.4	-20.7
C=CCn1c(=O)/c(=C2/SC(C)=C(C)N2CC)s/c1=C1/C(=O)N(CC)C(=S)N1c1ccccc1	-11.2	3.8	11.2	-3.8	20.6	-12.7
C#CC(=O)N(c1cc(OC)ccc1OC)C(C(=O)NC1CCCC1)c1cccs1 (centres undefined)	-9.2	58.3*	9.2	35.0	43.2	15.4
Cc1cc(=O)oc2cc(OCc3nnc(-c4ccccc4Br)o3)ccc12	-13.2	-7.4	13.2	-4.4	7.3	7.8
C=CCOC(=O)c1[nH]c2c(c1C)C(=O)CC(c1ccco1)C2 (centres undefined)	.	-0.3	.	.	.	.

Screening data (PubChem BioAssay)
